Most compounds without a hit are left out; they make up all but 4.3% or so of the library.
Yeast superoxide: reduction of superoxide in aged yeast, primary screen, HTS | superoxide response (% of plate mean), % at 10 µM | S. cerevisiae aged cells, superoxide DHE fluorescence; active compounds read low | 0.18% of 330,000 active;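 active = superoxide response under a set limit, about three screen SD below normal, cut at about 65% in these data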;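 note: yeast aged for seven days with compound at 30 °C before DHE staining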
dFosB activator: activators of delta FosB homodimer, primary screen, biochemical, fluorescence polarization, TAMRA-CDK5 oligo, single point; purified delta FosB; percent of positive-control signal above neutral wells; activation, % at 25 µM; 0.99% of 340,000 active; AID 493131, 2011;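 active = mean activation above about 17%, with every replicate also reaching it, limit read from the data, passing the limit was not always enough; inconclusive = only one of the two conditions met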
Target sequence (P13346 whole entry, looked up): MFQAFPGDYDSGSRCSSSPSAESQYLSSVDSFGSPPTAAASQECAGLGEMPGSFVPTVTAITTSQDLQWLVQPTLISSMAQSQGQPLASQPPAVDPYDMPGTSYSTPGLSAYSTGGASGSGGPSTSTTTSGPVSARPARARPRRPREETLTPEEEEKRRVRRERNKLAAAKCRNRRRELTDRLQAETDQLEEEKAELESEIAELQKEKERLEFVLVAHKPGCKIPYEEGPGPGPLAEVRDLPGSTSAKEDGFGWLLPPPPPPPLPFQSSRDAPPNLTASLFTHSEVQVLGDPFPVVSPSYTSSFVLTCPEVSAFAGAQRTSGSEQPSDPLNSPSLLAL
NALP1 yeast inh: NALP1 inflammasome inhibitors in reconstituted yeast, colorimetric, S. cerevisiae, triplicate retest | inhibition, % at 10 µM | 0.61% of 280,000 active | AID 2071, 2009 | S. cerevisiae NALP1/ASC/caspase-1 growth, X-gal OD620, 72 h; in the data active = inhibition mostly above about 24%, no sharp cut-off; inactive = mostly below about 32%
GRIN3A LBD mod: binders of NR3A ligand-binding domain, primary screen, biophysical, differential scanning fluorimetry, uHTS; Glutamate receptor ionotropic, NMDA 3A (GRIN3A) ligand-binding domain; NR3A LBD differential scanning fluorimetry, Tm shift; 0% = protein alone, 100% = glycine-bound protein; Tm shift relative to glycine control, % at 25 µM; 2.5% of 340,000 active; AID 1259313, 2017;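 active = melting temperature shift of at least 10% of the positive control shift, at one fixed dose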
UBC13 inh: UBC13 polyubiquitin chain formation inhibitors, primary screen, biochemical, TR-FRET, uHTS; Ubiquitin-conjugating enzyme E2 N (Homo sapiens), P61088; inhibition, % at 20 µM; 0.47% of 330,000 active; AID 485273, 2010; in the data active = inhibition above about 45%, passing the limit was not always enough; inconclusive = no clear call, values can overlap the other calls
Target sequence (P61088 whole entry, looked up): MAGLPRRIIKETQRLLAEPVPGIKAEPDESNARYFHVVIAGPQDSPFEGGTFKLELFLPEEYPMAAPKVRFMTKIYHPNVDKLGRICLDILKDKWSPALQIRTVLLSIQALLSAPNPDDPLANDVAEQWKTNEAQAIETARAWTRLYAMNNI
Of the large screens only hits and unclear results are named; the others gave an inactive call.

COc1ccccc1CNC(=O)COc1ccc(S(=O)(=O)N2CCCC2)cc1	none
CSc1ccc(NC(=O)c2cccnc2)cc1C#N	none
Fc1ccc(NC(=S)Nc2cccc(Cl)c2)cc1	GRIN3A LBD mod 13
N#C/C(=C/c1ccc(N2CCCCC2)o1)C(=O)Nc1ccc(Cl)cc1	GRIN3A LBD mod 12
FC(F)(F)c1ccccc1NC(=S)Nc1cccc(Cl)c1	GRIN3A LBD mod 14
O=C(c1cc(COc2ccc(F)cc2Cl)on1)N1CCCCCCC1	none
Cc1nn(-c2ccccn2)c2c1C(=O)CC(C)(C)C2N=[N+]=[N-] (stereo not given)	none (no result: Yeast superoxide, NALP1 yeast inh, UBC13 inh)
CCOc1ccc(C(C(=O)NC2CCCC2)N(CCCO)C(=O)c2ccc(-c3ccccc3)[nH]2)cc1 (stereo not given)	none
CNC(=O)/C(C#N)=C/c1ccc(OCCOc2ccccc2)cc1	none
COc1ccc2[nH]c(C(=O)N/N=C/c3ccccc3OC)cc2c1	none
Oc1[nH]c2ccc(Br)cc2c1N=NC(=S)Nc1ccc(F)cc1	GRIN3A LBD mod 18 (no result: NALP1 yeast inh)
COc1ccc(Br)c2oc(SC)cc(=O)c12	GRIN3A LBD mod 10.1
Cc1c(CCO)c(=O)[nH]n1S(=O)(=O)c1ccc([N+](=O)[O-])cc1	none
CC(C)C(C(=O)OCC(=O)c1ccc2c(c1)NC(=O)CO2)N1C(=O)c2ccccc2C1=O (stereo not given)	dFosB activator 23
Cc1ccc(S(=O)(=O)CC(CN2CCCCC2)N2CCCCC2)cc1 (stereo not given)	none (no result: Yeast superoxide, UBC13 inh)
NC(=O)c1ccccc1Nc1nc(NCCO)nc(N2CCCC2)n1	none (no result: NALP1 yeast inh)
Cc1ccc(C(C[N+](=O)[O-])c2c(N)n(C)c(=O)n(C)c2=O)cc1 (stereo not given)	NALP1 yeast inh active
CCN(CC)S(=O)(=O)c1cc(NC(=O)CNc2cccc(S(=O)(=O)N3CCOCC3)c2)ccc1C	none (no result: NALP1 yeast inh)
C[C@H]1C(=O)N(C)CCN1C(=O)c1ccccc1OC1CCN(S(C)(=O)=O)CC1	NALP1 yeast inh 24
COc1cccc(NC(=O)CSc2nc3n[nH]c(C)c3c(=N)n2-c2cccc(OC)c2)c1	none
Cc1nc2cc(NC(=O)Nc3ccc(Br)cc3)ccc2o1	GRIN3A LBD mod 34.4
CCN(CC)S(=O)(=O)c1ccc2[nH]c(=O)cc(C(=O)NCC3CCCO3)c2c1 (stereo not given)	GRIN3A LBD mod 17 (no result: NALP1 yeast inh)
COc1cc(/C=C(\C#N)C(=O)NCC2CCCO2)ccc1OCC(=O)O (stereo not given)	none
Cc1nc(Nc2ccc(S(N)(=O)=O)cc2)sc1-c1ccccc1	GRIN3A LBD mod 16
Cc1cc(OCC(=O)Nc2ccc(N3CCCC3)cc2)cc(C)c1Cl	dFosB activator 65
COc1cc(C)c(NC(=O)c2cccc(S(=O)(=O)N3CCCC3)c2)cc1OC	none (no result: NALP1 yeast inh)
Cn1cc(/C=C2\SC(=S)N(NC(=O)c3cccc(Cl)c3)C2=O)c2ccccc21	GRIN3A LBD mod 20 (no result: Yeast superoxide, NALP1 yeast inh, UBC13 inh)
CCN(C(=O)COC(=O)Cn1c(=O)oc2ccccc21)c1c(N)n(Cc2ccccc2)c(=O)[nH]c1=O	none (no result: Yeast superoxide, NALP1 yeast inh, UBC13 inh)
COc1ccc(CCNC(=O)/C(C#N)=C/c2ccc(OCC(=O)NCC3CCCO3)cc2)cc1OC (stereo not given)	GRIN3A LBD mod 13.5
COc1ccc(NC(=O)COc2ccc(/C=C/c3cc[n+](C)cc3)cc2OC)cc1	none
CCN(CC(=O)NCc1ccc(F)cc1)C(=O)COc1ccc2ccccc2c1	GRIN3A LBD mod 10
CCOC(=O)C1=C(c2ccccc2)c2ccccc2OC1C(=O)OCC (stereo not given)	none (no result: NALP1 yeast inh, UBC13 inh)
COc1ccc(CCC(=O)NCCS(=O)(=O)N2CCN(c3ccc(F)cc3)CC2)cc1	none (no result: NALP1 yeast inh)
Cc1cc(C(=O)COC(=O)c2ccc(NC(=O)CC#N)cc2)c(C)n1-c1ccc(OC(F)F)cc1	GRIN3A LBD mod 16.8 (no result: NALP1 yeast inh)
CC(C)NS(=O)(=O)c1ccc(NC(=S)NC(=O)c2cccc([N+](=O)[O-])c2)cc1	GRIN3A LBD mod 13
O=C(Nc1ccc(S(=O)(=O)NCc2ccccc2)cc1)Nc1ccc2c(c1)OCO2	GRIN3A LBD mod 36
O=C(Cc1ccccc1)Nc1nnc(-c2cccc([N+](=O)[O-])c2)s1	none
Cc1ccc(N(C)C(=O)CCS(=O)(=O)c2cc3c(cc2Cl)NC(=O)CO3)cc1	none
Cc1ccc(-c2c(C#N)c(N)n(-c3ccc(C)cc3)c(=O)c2C#N)cc1	none
Cc1c(CCC(=O)NCCCn2ccnc2)c(=O)oc2c(C)c3oc4c(c3cc12)CCCC4	UBC13 inh 53
COc1ccc(NC(=O)CN(C)C(=O)c2ccc(C)c(S(=O)(=O)N3CCCCC3)c2)cc1	none (no result: Yeast superoxide, NALP1 yeast inh, UBC13 inh)
O=C(NNC(=S)Nc1ccccc1Cl)c1ccncc1	none (no result: NALP1 yeast inh)
CC(=O)c1ccc(NC(=O)C(C)OC(=O)C(C)Oc2cccc(C)c2)cc1 (stereo not given)	GRIN3A LBD mod 10.2
O=C(NNC(=S)Nc1ccc(Br)cc1)c1ccc(N2CCOCC2)c([N+](=O)[O-])c1	GRIN3A LBD mod 19
COc1ccc(Nc2nc(N)c([N+](=O)[O-])c(NC3CCCCC3)n2)cc1	dFosB activator inconclusive, GRIN3A LBD mod 11
Cc1ccc(NC(=O)C(C)OC(=O)c2ccc(NS(=O)(=O)c3ccc(F)c(F)c3)cc2)cc1 (stereo not given)	GRIN3A LBD mod 28
COC(=O)C(Cc1ccc(O)cc1)NC(=O)c1ccc2c(c1)OCCO2 (stereo not given)	none
CC1=NN2C(=N)/C(=C\c3cc(C)n(-c4ccc(C)cc4)c3C)C(=O)N=C2S1	GRIN3A LBD mod 22
COc1ccc(C(=O)Nc2ccc3c(c2)OCCO3)cc1Br	none
CCNC(=O)C1CCCN(c2nc(C)cc(C)n2)C1 (stereo not given)	none
COc1cc(NC(=S)NCCCN2CCOCC2)cc(OC)c1OC	none
Cn1c(=O)[nH]c(=O)c2c1nc(N1CCCC1)n2CCSc1nc2ccccc2[nH]1	none (no result: Yeast superoxide, dFosB activator, GRIN3A LBD mod, UBC13 inh)
C=C(C)Cc1c(C)c(C#N)c2nc3ccccc3n2c1NCCCN(C)C	none (no result: dFosB activator)
O=C(N/N=C/c1ccccc1O)c1ccncc1	GRIN3A LBD mod 20.9 (no result: NALP1 yeast inh)
CC(=O)n1c2ccccc2c2nc(NC(C)C)sc21	none
O=C(N/N=C/c1ccc(O)cc1)c1csc2ccccc12	GRIN3A LBD mod 22.9
CN(C)CCCNc1c2ccccc2nc2ccccc12	dFosB activator 72 (no result: GRIN3A LBD mod)
CCOc1ccc(S(=O)(=O)Nc2cccc(N(C)S(C)(=O)=O)c2)cc1	NALP1 yeast inh 42
COc1cccc(NC(=O)CN(C)C(=O)c2cc(-c3ccccc3)nn2-c2ccccc2)c1	none (no result: NALP1 yeast inh)
CC(/C=C1\SC(=S)N(NC(=O)c2cccc(O)c2)C1=O)=C\c1ccccc1	GRIN3A LBD mod 22
CC(OC(=O)CN(C)S(=O)(=O)c1ccc(Cl)cc1)C(=O)Nc1ccc(N2CCOCC2)cc1 (stereo not given)	none (no result: Yeast superoxide, UBC13 inh)
Cc1ccc(S(=O)(=O)NCC(c2ccco2)N2CCc3ccccc32)cc1 (stereo not given)	GRIN3A LBD mod 15 (no result: NALP1 yeast inh)

High-throughput results (PubChem BioAssay)
